Where “and” joins values, the source holds several entries; their conditions need not be identical. Equal entries are not always repeated. This is part of a sample that, as a whole, favours compounds with a hit. Of some 83,000 tested, about 20% had one in any assay.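 Testing used 96-well plates and a 48-hour single-concentration exposure. Example: -40 means 40% of the starting cells died.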 Calls of active or inactive are those of the source. How the source made its calls: active means growth percent below 10; inactive means the rest.
system: MDA-MB-468 breast; test: NCI-60 one-dose screen, 48 h (100 = growth as untreated, 0 = no growth, -100 = all killed); conditions: 10 µM unless noted

Compound	growth
CC(C)(C)c1nc(-c2ccc(O)c(O)c2)cs1	53.5% (inactive)
Cc1nc2ccccc2c(/C=C/c2ccccc2)c1C(=O)/C=C/c1ccccc1	35.6% (inactive)
C/C(=C/CCC(C)[C@@H]1CC[C@]2(C)C3=C(CC[C@@]12C)[C@@]1(C)CCC(=O)C(C)(C)[C@@H]1CC3)C(=O)O (stereo not given in full)	-60.4% (active)
O=C1OC(Oc2ccccc2)(c2ccccc2)c2ccccc21 (stereo not given)	112% (inactive)
COC(=O)C(CC(=O)c1ccc(-c2ccccc2)cc1)c1ccccc1 (stereo not given)	52.5% (inactive)
N/C(=N\C(N)=N\c1nc2ccccc2s1)c1cccc(Br)c1	90.6% (inactive)
COc1c(NC=O)c2c(c([N+](=O)[O-])c1OC)C(=O)OC2	113% (inactive) and 93.1% (inactive)
CC1=C(C)C[C@]2(C(=O)O[C@H]3CCCC[C@@H]32)[S@](=O)C1	114% (inactive)
COc1cc(NC(=O)CCSc2nc3ccccc3c(=O)n2Cc2ccccc2)cc(OC)c1OC	93.3% (inactive)
N=c1nc(N)ncn1-c1ccccc1	113% (inactive)
Cc1ccccc1CNc1c2ccccc2nc2ccccc12	5.84% (active)
CCN(CC)CC#CCOC(=O)[C@]1(C)CCC[C@@]2(C)[C@H]1CC(C=O)=C1C=C(C(C)C)CC[C@@H]12	41.5% (inactive)
CS(=O)(=O)c1ccc(-c2[nH]c3ccc(F)cc3c2/C=N/NC(N)=S)cc1	8.01% (active)
Nc1ccc(Sc2ccc3c4c2cccc4c(=O)n2c4ccccc4nc32)cc1	43.5% (inactive)
CC1=C(C(=O)n2c3ccccc3c3ccccc32)C(c2cccc([N+](=O)[O-])c2)C(C(=O)n2c3ccccc3c3ccccc32)=C(C)N1	118% (inactive)

From PubChem BioAssay (NCI)
